The nature of assay [1]: qHTS assay to identify small molecule agonists of the vitamin D receptor (VDR) signaling pathway - cell viability counter screen (AID 743224). Further: nearly all actives have a fitted effect of over 50% in size. Further: potency means the concentration at half of the fitted maximal effect. A digest of the protocol: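 VDR-bla cells were preincubated 4 h at 37C/5% CO2, then exposed to compounds for 16 h. After the 2 h room-temperature bla FRET read, CellTiter-Glo was added to the same wells and luminescence read after 30 min.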
In general terms: In qHTS, concentration-response curves come from the screen itself.

A short description of assay [2]: qHTS assay to identify small molecule antagonists of the vitamin D receptor (VDR) signaling pathway - cell viability counter screen (AID 743225). Further: nearly all actives have a fitted effect of over 50% in size. Further: potency means the concentration at half of the fitted maximal effect. Summed up:
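VDR-bla HEK 293T cells, 4 h pre-incubation at 37C, then compound plus 1-alpha,25-dihydroxyvitamin D3 (3 nM final) for 16 h. After the beta-lactamase FRET read, CellTiter-Glo was added to the same wells; luminescence after 30 min at room temperature.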

Assay [3] can be described thus: qHTS assay to identify small molecule agonists of the NFkB signaling pathway - cell viability counter screen (AID 1159515; calls by dose curve; further: nearly all actives have a fitted effect of over 55% in size; further: potency means the concentration at half of the fitted maximal effect). A digest of the protocol:
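NFkB-bla ME-180 cells, 2,000/well, were plated overnight at 37 C, 5% CO2, then exposed to compounds in DMSO for 5 hr. After the bla FRET read, CellTiter-Glo was added to the same wells; luminescence was read after 30 min at room temperature.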

Assay [4] in a line: qHTS assay to identify small molecule agonists of the AP-1 signaling pathway - cell viability counter screen (AID 1159525; calls by dose curve; further: nearly all actives have a fitted effect of over 55% in size; further: potency means the concentration at half of the fitted maximal effect). A digest of the protocol:
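AP-1-bla ME-180 cells in Opti-MEM with 0.5% dialyzed FBS, compound exposure 5 h at 37 C in 15-point titration. Viability read in the same wells as ATP content by CellTiter-Glo luminescence, normalised to tetra-n-octylammonium bromide and DMSO controls.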

A short description of assay [5]: qHTS assay to identify small molecule agonists of the AP-1 signaling pathway (AID 1159526; calls by dose curve; further: on the % scale 0 is the no-effect control and ±100 the full control effect).
Assay [6] can be described thus: qHTS assay to identify small molecule agonists of the RXR signaling pathway - cell viability counter screen (AID 1159529). Further: nearly all actives have a fitted effect of over 50% in size. Further: potency means the concentration at half of the fitted maximal effect. A digest of the protocol: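 RXR-alpha-UAS-bla HEK 293T cells in medium with 2% charcoal-stripped FBS were preincubated 5 hr, then exposed to compounds for 16 hr at 37 C. Viability was read as CellTiter-Glo luminescence after 30 min at room temperature.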

Assay [7] can be described thus: qHTS assay to identify small molecule antagonists of the retinoid acid receptor (RAR) signaling pathway - cell viability counter screen (AID 1159551). Further: on the % scale 0 is the no-effect control and ±100 the full control effect; nearly all actives have a fitted effect of over 35% in size. A digest of the protocol:
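C3RL4 cells were seeded overnight at 37 C, then treated with compounds plus 1 uM (final) retinol for 6 h at 37 C. Viability was read as ATP by CellTiter-Glo luminescence after 30 min at room temperature.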

Assay [8] is described as follows: qHTS assay to identify small molecule agonists of the endoplasmic reticulum stress response signaling pathway (AID 1159516; active means well fitted activation curve with a large enough effect in the signal ratio in the repeat runs, not every such curve was filed as active; the % refers to the signal ratio; further: on the % scale 0 is the no-effect control and ±100 the full control effect). A digest of the protocol: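 CellSensor ESRE-bla HeLa cells, carrying a beta-lactamase reporter driven by the ER stress response element, were plated overnight and exposed to compounds for 5 hr at 37 C. Reporter activity was read as FRET substrate fluorescence after 2 hr at room temperature.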

A short description of assay [9]: qHTS assay to identify small molecule agonists of the endoplasmic reticulum stress response signaling pathway - cell viability counter screen (AID 1159517; calls by dose curve; further: series mostly up to about 61 µM; on the % scale 0 is the no-effect control and ±100 the full control effect; nearly all actives have a fitted effect of over 50% in size). A digest of the protocol: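 ESRE-bla HeLa cells, 1,500 per well, seeded overnight then treated with compounds for 5 hr at 37 C. After the beta-lactamase read, viability in the same wells is measured by CellTiter-Glo luminescence after 30 min at room temperature.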

Assay [10] is described as follows: qHTS assay to identify small molecule antagonists of the retinoid-related orphan receptor gamma (ROR-gamma) signaling pathway - cell viability counter screen (AID 1159520). Further: nearly all actives have a fitted effect of over 50% in size. Further: potency means the concentration at half of the fitted maximal effect. Summed up: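 Tet-on ROR gamma CHO cells were given compounds for 2 hr, then doxycycline hyclate at 1 uM final, and incubated 16 hr at 37 C. Viability was measured as ATP content by CellTiter-Glo luminescence.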

Assay [11] concerns the target Nuclear receptor ROR-gamma (Homo sapiens) (UniProt P51449). In words: qHTS assay to identify small molecule antagonists of the retinoid-related orphan receptor gamma (ROR-gamma) signaling pathway (AID 1159521; further: nearly all actives have a fitted effect of over 50% in size; further: potency means the concentration at half of the fitted maximal effect). Summed up:
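Tet-on RORγ CHO cells carrying a ROR response element–luciferase reporter were pretreated with compounds for 2 h, then induced with 1 uM (final) doxycycline hyclate for 16 h at 37 C. Antagonism was read as decreased ONE-Glo luminescence.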

Assay [12] deals with Retinoic acid receptor RXR-alpha (Homo sapiens) (UniProt P19793). In words: qHTS assay to identify small molecule agonists of the RXR signaling pathway (AID 1159527; calls by dose curve; further: on the % scale 0 is the no-effect control and ±100 the full control effect; nearly all actives have a fitted effect of over 35% in size). A digest of the protocol:
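GeneBLAzer RXR-alpha-UAS-bla HEK 293T cells in medium with 2% charcoal-stripped FBS, pre-incubated 5 hr at 37 C, then exposed to compounds 16 hr. Beta-lactamase reporter read by FRET substrate, 2 hr room temperature, 460/530 nm emission.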

Assay [13] is described as follows: qHTS assay to identify small molecule antagonists of the retinoic acid receptor (RAR) signaling pathway (AID 1159552; further: nearly all actives have a fitted effect of over 50% in size; further: potency means the concentration at half of the fitted maximal effect). A digest of the protocol:
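RARE-luc C3RL4 cells; cpds + 1 uM (final) retinol, 6 hr, 37 C/5% CO2; luciferase reagent, 30 min RT, luminescence readout. Inhibitors of retinol-driven signal scored.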

Assay [14] is described as follows: qHTS assay to identify small molecule agonists of the retinoic acid receptor (RAR) signaling pathway (AID 1159553). Further: on the % scale 0 is the no-effect control and ±100 the full control effect. Summed up: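 C3RL4 cells carrying a RARE luciferase reporter were plated overnight at 37 C, then exposed to compounds in DMSO for 6 hr at 37 C and 5% CO2. Luminescence was read 30 min after luciferase reagent addition at room temperature.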
Assay [15] is described as follows: qHTS assay to identify small molecule antagonists of the estrogen related receptor (ERR) signaling pathway - cell viability counter screen (AID 1224818).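 Further: series mostly up to about 46 µM; viability measured after 17.5 h of compound exposure; on the % scale 0 is the no-effect control and ±100 the full control effect.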 A digest of the protocol: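 ERR reporter cells plated 6 h at 37 C/5% CO2, then compounds in DMSO pin-transferred and incubated 17.5 h at 37 C. Viability read as CellTiter-Fluor fluorescence after 30 min at 37 C.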

A short description of assay [16]: qHTS assay to identify small molecule antagonists of the estrogen related receptor (ERR) signaling pathway (AID 1224819). A digest of the protocol: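 ERR reporter cells were plated at 2,000 cells/well and left 6 h at 37 C/5% CO2 before pin-tool transfer of compounds in DMSO. After 18 h at 37 C, One-Glo was added and luminescence was read 30 min later at room temperature.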

A short description of assay [17]: qHTS assay to identify small molecule antagonists of the estrogen related receptor signaling pathway with the pleiotropic PPARgamma coactivator (PGC) cell viability counter screen (AID 1224822). Summed up:
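PGC/ERR cells were seeded at 2,000 cells/well, rested 6 h at 37 C/5% CO2, then given compounds in DMSO by pin tool and incubated 17.5 h at 37 C. Viability came from CellTiter-Fluor fluorescence after 30 min.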

Values joined by “and” are separate entries in the source; they are usually repeats but may differ in a detail not shown here. Equal values may be shown once. Inconclusive results are not listed. Where a structure was tested more than once in an assay, its records may differ in their call. Active and inactive are the calls of the source. Unless noted, the call rests on the fitted dose curve; in most records, active means well fitted curve in the direction sought with a large enough effect in the repeat runs; inconclusive means weak or mixed curves; inactive means no such curve, though single readings can be large; an effect the other way counts as inactive or inconclusive.

Retinoic acid receptor RXR-alpha (Homo sapiens), sequence (P19793 whole entry, looked up): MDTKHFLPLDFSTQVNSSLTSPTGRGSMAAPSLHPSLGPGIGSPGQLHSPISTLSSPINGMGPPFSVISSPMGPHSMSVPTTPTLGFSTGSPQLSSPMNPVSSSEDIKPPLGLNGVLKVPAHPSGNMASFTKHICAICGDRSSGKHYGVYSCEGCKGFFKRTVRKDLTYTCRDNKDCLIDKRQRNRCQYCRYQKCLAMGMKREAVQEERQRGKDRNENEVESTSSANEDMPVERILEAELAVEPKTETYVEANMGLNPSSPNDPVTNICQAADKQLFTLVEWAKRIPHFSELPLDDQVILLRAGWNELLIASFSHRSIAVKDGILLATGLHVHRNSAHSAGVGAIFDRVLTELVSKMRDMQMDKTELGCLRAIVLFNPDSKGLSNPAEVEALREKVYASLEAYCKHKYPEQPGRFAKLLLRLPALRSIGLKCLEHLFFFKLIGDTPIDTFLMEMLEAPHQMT

For `C/C=C1/C(=O)C[C@H]2[C@@H]3CCC4=CC(=O)CC[C@]4(C)[C@H]3CC[C@]12C`, the Potency entry in [1], in [2], in assay [3], in assay [4], in assay [5] and in [6] was “inactive” each time. The Potency entry in [7] is “inactive”.
For the compound `C[n+]1ccn(Cc2ccccc2)c1`, the Potency entry in [1], in assay [2], in assay [9], in assay [10], in assay [11] and in assay [5] was “inactive” throughout. For the same compound, the Potency entry in assay [12], in assay [6], in assay [7], in assay [13] and in [14] was “inactive” throughout. Besides, the outcome in assay [8] was inactive.
As to `NC(=O)C1(N2CCCCC2)CCN(CCCN2c3ccccc3CCc3ccc(Cl)cc32)CC1`, the Potency in assay [1] is 29.8 µM (active); in assay [2], 21.3 µM (active); in assay [3] it was 26.8 µM (active); in [4] it was 26.8 µM (active); in assay [6], 21.3 µM (active).
On to `NNC(=O)c1cccc(C(=O)NN)c1`, for which the Potency result in assay [1], in [2], in assay [9], in assay [10], in assay [11] and in assay [4] was “inactive” in each case. For the same compound, the Potency result in assay [5], in [12], in assay [6], in assay [7] and in [13] was “inactive” throughout. In addition, the result in assay [8] was inactive.
`COc1ccc(CN2CCN(C(c3ccc(F)cc3)c3ccc(F)cc3)CC2)c(OC)c1OC`: the Potency in [1] was 29.8 µM (active); in assay [2], 16.9 µM (active); in assay [3], 15.1 µM (active); in [11], 23.7 µM (active); in [6], 13.4 µM (active); in assay [13] it was 26.6 µM (active). Moreover, in assay [7], the Potency result is “inactive”.
For the compound `CSc1ccc(C(=O)c2[nH]c(=O)[nH]c2C)cc1`, the Potency result in assay [1], in assay [2], in [9], in assay [10], in assay [11] and in assay [4] was “inactive” in each case. Moreover, the Potency entry in assay [5], in [12], in assay [6], in assay [7], in assay [13] and in assay [14] was “inactive” each time. In addition, the Potency result in assay [15], in [16] and in assay [17] was “inactive” in each case. For the same compound, the result in [8] was inactive.
As for `NC(=NCCCCCCN=C(N)/N=C(\N)Nc1ccc(Cl)cc1)/N=C(\N)Nc1ccc(Cl)cc1`, the Potency is 35.3 µM (active) [middle of 4 runs] in [2]; 54 µM (active) and 54.2 µM (active) and inactive in [10]. The outcome in [8] was inactive. The Potency result in [5] and in [7] was “inactive” throughout.
Regarding `c1ccc(CSCc2ccccc2)cc1`, the Potency entry in [1], in [2], in assay [10], in [11], in assay [5] and in assay [12] was “inactive” throughout. Further, the Potency entry in assay [6], in assay [7] and in assay [13] was “inactive” each time. Besides, in [8], the outcome was inactive.
Regarding `CCCCCOC(=O)CCCC`, the Potency entry in assay [1], in assay [2], in assay [9], in [10], in assay [11] and in assay [5] was “inactive” throughout. Moreover, the Potency result in assay [12], in assay [6], in assay [7], in assay [13] and in [14] was “inactive” throughout. For the same compound, the compound was called inactive in assay [8].

These data come from PubChem BioAssay (Tox21).
